Where a name gives a salt, the structure may show the parent alone. Out of some 1,700 compounds screened, about 15 (0.9%) showed activity.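 Rule for the calls: active = infection cut by 80% or more with cell growth above 90% in both runs; inactive = the rest.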 Many of the other results were omitted from the sample, so actives are more common in it than they were.
Tested on: HSV-1 strain 17 YFP-ICP4 in A549
Assay: HSV-1 infection relative to DMSO (ICP4-YFP per H2B-RFP signal); higher = more viral infection (less antiviral activity), active = hit call of the paper
Conditions: 10 µM; 48 h; MOI: 0.1
Procedure: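 Selleck FDA-approved library (L1300) screened in duplicate at 10 µM on A549 H2B-mRuby cells in 384-well plates, infected with HSV-1 strain 17 YFP-ICP4 at MOI 0.1 one hour before drug addition. Imaged after 2 days at 37°C. Cell growth (H2B-RFP) and infection (ICP4-YFP) are expressed as % of DMSO-treated wells. Hits: growth >90% and infection <20% of DMSO.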

Row | SMILES | HSV-1 infection
1 | COC(=O)C1=C(C#N)NC(C)=C(C(=O)OC(C)C)C1c1cccc([N+](=O)[O-])c1 (configuration not stated) [Nilvadipine] | 95.1% (inactive)
2 | Cc1onc(-c2c(F)cccc2Cl)c1C(=O)N[C@@H]1C(=O)N2[C@@H]1SC(C)(C)[C@@H]2C(=O)O [Flucloxacillin sodium] | 114% (inactive)
3 | O=C(Nc1cccc2c(=O)cc(-c3nnn[nH]3)oc12)c1ccc(OCCCCc2ccccc2)cc1 [Pranlukast] | 79.1% (inactive)
4 | OB1OCc2cc(F)ccc21 [Tavaborole (AN-2690)] | 115% (inactive)
5 | CCOc1cc(N)c(Cl)cc1C(=O)NCC1CN(Cc2ccc(F)cc2)CCO1 (configuration not stated) [Mosapride Citrate] | 96.7% (inactive)
6 | CCOc1cc(N)c(Cl)cc1C(=O)NCC1CN(Cc2ccc(F)cc2)CCO1 (configuration not stated) [Mosapride] | 97.6% (inactive)
7 | C[N+]1(C)[C@@H]2C[C@@H](OC(=O)C(O)(c3cccs3)c3cccs3)C[C@H]1[C@@H]1O[C@@H]12 [Tiotropium Bromide hydrate] | 100% (inactive)
8 | CCOCCn1c(C2CCN(CCc3ccc(C(C)(C)C(=O)O)cc3)CC2)nc2ccccc21 [Bilastine] | 107% (inactive)
9 | CC1(C)S[C@@H]2[C@H](NC(=O)Cc3ccccc3)C(=O)N2[C@H]1C(=O)O.CCN(CC)CCOC(=O)c1ccc(N)cc1 [Penicillin G Procaine] | 120% (inactive)
10 | Cc1cncc(CN2CCC(=C3c4ccc(Cl)cc4CCc4cccnc43)CC2)c1 [Rupatadine Fumarate] | 108% (inactive)
11 | CO[C@H]1O[C@H](COS(=O)(=O)O)[C@@H](O[C@@H]2O[C@@H](C(=O)O)[C@@H](O[C@H]3O[C@H](COS(=O)(=O)O)[C@@H](O[C@@H]4O[C@H](C(=O)O)[C@@H](O[C@H]5O[C@H](COS(=O)(=O)O)[C@@H](O)[C@H](O)[C@H]5NS(=O)(=O)O)[C@H](O)[C@H]4O)[C@H](OS(=O)(=O)O)[C@H]3NS(=O)(=O)O)[C@H](O)[C@H]2OS(=O)(=O)O)[C@H](O)[C@H]1NS(=O)(=O)O [Fondaparinux Sodium] | 104% (inactive)
12 | O=c1c(-n2ccnn2)c[nH]n1-c1cc(N2CCOCC2)ncn1 [Molidustat (BAY 85-3934)] | 81.4% (inactive)
13 | CC(C)OC(=O)[C@H](C)N[P@](=O)(CO[C@H](C)Cn1cnc2c(N)ncnc21)Oc1ccccc1 [Tenofovir Alafenamide (GS-7340)] | 2.77% (active)
14 | CC(C)OC(=O)OCOP(=O)(CO[C@H](C)Cn1cnc2c(N)ncnc21)OCOC(=O)OC(C)C [Tenofovir Disoproxil Fumarate] | 86.9% (inactive)
15 | CC(C)OC(=O)[C@H](C)N[P@](=O)(OC[C@H]1O[C@@H](n2ccc(=O)[nH]c2=O)[C@](C)(F)[C@@H]1O)Oc1ccccc1 [Sofosbuvir (PSI-7977, GS-7977)] | 105% (inactive)
16 | CCN(C(=O)c1c(O)c2c(Cl)cccc2n(C)c1=O)c1ccccc1 [Laquinimod] | 117% (inactive)
17 | CC(=O)Nc1cccc(-n2c(=O)n(C3CC3)c(=O)c3c(Nc4ccc(I)cc4F)n(C)c(=O)c(C)c32)c1 | 43.8% (inactive)
18 | Cc1ccccc1C(=O)Nc1ccc(C(=O)N2CCCC(O)c3cc(Cl)ccc32)c(C)c1 (configuration not stated) [Tolvaptan] | 68% (inactive)
19 | Cc1[nH]c2ccccc2c1CCNCc1ccc(/C=C/C(=O)NO)cc1 [Panobinostat (LBH589)] | 34.1% (inactive)
20 | CC(C)C[C@H](NC(=O)[C@@H](NC(=O)c1cccc(-c2ccccc2)n1)[C@@H](C)O)B(O)O | 106% (inactive)
21 | CN(C(=O)c1ccc(F)cc1C(F)(F)F)C1CCN(c2nnc(-c3ccnn3C)c3ccccc23)CC1 | 113% (inactive)

Row | SMILES | HSV-1 infection
22 | Cc1cn([C@H]2C[C@H](N=[N+]=[N-])[C@@H](CO)O2)c(=O)[nH]c1=O [Zidovudine] | 89.6% (inactive)
23 | Cc1cn([C@H]2O[C@@H](CO)[C@H](O)[C@H]2F)c(=O)[nH]c1=O [Clevudine] | 114% (inactive)
24 | Cc1cn([C@@H]2C[C@@H](O)[C@H](CO)O2)c(=O)[nH]c1=O [Telbivudine] | 139% (inactive)
25 | O=c1[nH]c(=O)n([C@H]2C[C@H](O)[C@@H](CO)O2)cc1C(F)(F)F [Trifluridine] | 20.6% (inactive)
26 | O=c1[nH]c(=O)n([C@H]2C[C@H](O)[C@@H](CO)O2)cc1I [Idoxuridine] | 2.44% (active)
27 | O=c1[nH]c(=O)n([C@H]2C[C@H](O)[C@@H](CO)O2)cc1/C=C/Br [Brivudine] | 2.36% (active)
28 | CCNC1(C(N)=O)CCN(c2ncnc3c2nc(-c2ccccc2Cl)n3-c2ccc(Cl)cc2)CC1 | 105% (inactive)
29 | O=C1C(CC[S+]([O-])c2ccccc2)C(=O)N(c2ccccc2)N1c1ccccc1 (racemic) [(+/-)-Sulfinpyrazone] | 111% (inactive)
30 | C=CN1CCCC1=O.II [Povidone iodine] | 108% (inactive)
31 | CCCCCOc1ccccc1/C(=C\SC)n1ccnc1 [Neticonazole Hydrochloride] | 61.4% (inactive)
32 | CC(C)(C)C#Cc1cc(N(C(=O)[C@H]2CC[C@H](C)CC2)[C@H]2CC[C@H](O)CC2)c(C(=O)O)s1 [Lomibuvir (VX-222, VCH-222)] | 130% (inactive)
33 | COc1cc2c(cc1OC)CN(CCc1ccc(NC(=O)c3cccc4c(=O)c5cccc(OC)c5[nH]c34)cc1)CC2 | 135% (inactive)
34 | COC(=O)N[C@H](C(=O)N1CC2(CC2)C[C@H]1c1nc(-c2ccc3c(c2)C(F)(F)c2cc(-c4ccc5[nH]c([C@@H]6[C@H]7CC[C@H](C7)N6C(=O)[C@@H](NC(=O)OC)C(C)C)nc5c4)ccc2-3)c[nH]1)C(C)C [Ledipasvir (GS5885)] | 105% (inactive)
35 | CCCCC[C@](C)(O)/C=C/[C@@H]1[C@@H](C/C=C\CCCC(=O)O)[C@@H](O)C[C@H]1O [Carboprost] | 117% (inactive)
36 | NC(=O)c1ncn([C@@H]2O[C@H](CO)[C@@H](O)[C@H]2O)c1N [AICAR (Acadesine)] | 67.6% (inactive)
37 | Nc1ncn([C@H]2C[C@H](O)[C@@H](CO)O2)c(=O)n1 [Decitabine] | 7.64% (active)
38 | Nc1nc(Cl)nc2c1ncn2[C@H]1C[C@H](O)[C@@H](CO)O1 [Cladribine] | 22.3% (inactive)
39 | Nc1ccn([C@H]2CC[C@@H](CO)O2)c(=O)n1 [Zalcitabine] | 98.8% (inactive)
40 | NC(=O)c1ncn([C@@H]2O[C@H](CO)[C@@H](O)[C@H]2O)c1O [Mizoribine] | 89.7% (inactive)
41 | Nc1ncn([C@@H]2O[C@H](CO)[C@@H](O)[C@H]2O)c(=O)n1 [Azacitidine] | 5.54% (active)
42 | CC#CC(=O)N1CCC[C@H]1c1nc(-c2ccc(C(=O)Nc3ccccn3)cc2)c2c(N)nccn12 [Acalabrutinib (ACP-196)] | 98.3% (inactive)

Row | SMILES | HSV-1 infection
43 | CNC(=O)CN(CCN(CCN(CC(=O)[O-])CC(=O)NC)CC(=O)[O-])CC(=O)[O-].O.[Gd+3] [Gadodiamide Hydrate] | 108% (inactive)
44 | COc1ccc(C[C@@H](C)NC[C@H](O)c2ccc(O)c(NC=O)c2)cc1 [Arformoterol Tartrate] | 112% (inactive)
45 | Cn1cnc2c(F)c(Nc3ccc(Br)cc3Cl)c(C(=O)NOCCO)cc21 [Selumetinib (AZD6244)] | 52.5% (inactive)
46 | CNCc1cc(-c2ccccc2F)n(S(=O)(=O)c2cccnc2)c1 [Vonoprazan Fumarate (TAK-438)] | 95.8% (inactive)
47 | CCCNS(=O)(=O)Nc1ncnc(OCCOc2ncc(Br)cn2)c1-c1ccc(Br)cc1 [Macitentan] | 93.1% (inactive)
48 | C[C@@H](O)[C@H]1C(=O)N2C(C(=O)OCOC(=O)C(C)(C)C)=C(SC3CN(C4=NCCS4)C3)[C@H](C)[C@H]12 [Tebipenem Pivoxil] | 92.2% (inactive)
49 | CC1CCC(C(C)C)C(O)C1 (single isomer, unassigned; (-)) [(-)-Menthol] | 99.1% (inactive)
50 | CC(C)[C@H](N)C(=O)OCC(CO)OCn1cnc2c(=O)[nH]c(N)nc21 (some centres not stated) [Valganciclovir HCl] | 2.02% (active)
51 | Nc1nc2c(ncn2COC(CO)CO)c(=O)[nH]1 [Ganciclovir] | 2.93% (active)
52 | Nc1nc2c(ncn2COCCO)c(=O)[nH]1 [Aciclovir] | 3.03% (active)
53 | Nc1ccn(C[C@@H](CO)OCP(=O)(O)O)c(=O)n1 [Cidofovir] | 45.8% (inactive)
54 | CC(C)[C@H](N)C(=O)OCCOCn1cnc2c(=O)nc(N)[nH]c21 [Valaciclovir HCl] | 4.82% (active)
55 | C[C@H](Cn1cnc2c(N)ncnc21)OCP(=O)(O)O [Tenofovir] | 119% (inactive)
56 | C=C1[C@H](CO)[C@@H](O)C[C@@H]1n1cnc2c(=O)[nH]c(N)nc21 [Entecavir Hydrate] | 12.1% (active)
57 | C=C1[C@H](CO)[C@@H](O)C[C@@H]1n1cnc2c(=O)[nH]c(N)nc21 [Entecavir] | 7.02% (active)
58 | O=c1[nH]cnc2c1ncn2[C@@H]1O[C@H](CO)[C@@H](O)[C@H]1O [Inosine] | 82.6% (inactive)
59 | O=c1[nH]cnc2c1ncn2[C@H]1CC[C@@H](CO)O1 [Didanosine] | 112% (inactive)
60 | N/N=c1\[nH][nH]/c(=N\N)c2ccccc12 [Dihydralazine sulphate] | 123% (inactive)
61 | C1CNCCNCCNCCN1 [Cyclen] | 105% (inactive)
62 | C=C1CCN([C@H](C)[C@](O)(Cn2cncn2)c2ccc(F)cc2F)CC1 [Efinaconazole] | 93.8% (inactive)

Source: the supplement of paper PMC11537057
